Experiment [1] is described as follows: NCI Yeast Anticancer Drug Screen. Data for the rad50 strain (AID 155).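 Further: 0% = growth of vehicle-only cultures of the same strain.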 The settings on record: S. cerevisiae rad50 strain growth inhibition, hits give high values. The gist of the method: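 DNA repair mutant yeast, compound exposure, growth read-out; inhibition is taken relative to vehicle.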
Experiment [2] in a line: NCI Yeast Anticancer Drug Screen. Data for the mec2-1 strain (AID 157). The settings on record: S. cerevisiae mec2-1 strain, hits give high values. Put shortly:
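Cells of the genetically defined mec2-1 yeast strain are incubated with test compound. Inhibition of growth is calculated against vehicle-treated controls.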

A short description of experiment [3]: NCI Yeast Anticancer Drug Screen. Data for the sgs1 mgt1 strain (AID 161).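 Further: 0% = growth of cultures given vehicle only.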 The settings on record: S. cerevisiae sgs1 mgt1 strain, hits give high values. The gist of the method:
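Mutant yeast exposed to compound; growth scored against vehicle-only wells.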

Experiment [4] in a line: NCI Yeast Anticancer Drug Screen. Data for the cln2 rad14 strain (AID 165).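 Further: 0% = growth equal to vehicle treated cultures.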 The note with it: S. cerevisiae cln2 rad14 strain, hits give high values. The gist of the method:
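The screen exposed genetically defined yeast (cln2 rad14) to test compounds and scored growth inhibition relative to vehicle-treated controls.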

Experiment [5] is described as follows: NCI Yeast Anticancer Drug Screen. Data for the bub3 strain (AID 167). The note with it: S. cerevisiae bub3 mutant strain, hits give high values. The gist of the method: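 In this screen, a yeast mutant lacking normal mitotic checkpoint function is challenged with compound. Relative growth versus vehicle gives the inhibition value.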
Experiment [6] can be described thus: NCI Yeast Anticancer Drug Screen. Data for the mlh1 rad18 strain (AID 175). The settings on record: S. cerevisiae mlh1 rad18 strain growth inhibition, hits give high values. Put shortly: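 Compound-treated yeast growth, normalised to vehicle controls. Strain bears defined DNA repair mutations.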
Setting [7] is: at 5.0 µM (retest, dose inferred, filed as 0.5).
Where [8] appears, read: at 50.0 µM (retest, dose inferred, filed as 5.0).

About 79,000 compounds went through this panel and 15% of them were active in at least one assay; those are over-represented in the sample as a whole. A number with no mark means an inactive call. The source made the active and inactive calls. No stated cut-off is given here; in the data, active means growth inhibition above about 70%; inactive means the rest.

With `Cc1ccc(S(=O)(=O)Nc2ccccc2C=O)cc1`, the growth inhibition in experiment [1] (setting [7]) is 17%; in experiment [1] (setting [8]), 54%; in experiment [1] (at 50.0 µM), 99% (active); in experiment [2] (setting [7]) it was 19%; in experiment [2] (setting [8]) it was 69%; in experiment [2] (at 50.0 µM) it was 99.3% (active). For the same compound, the growth inhibition in experiment [3] (setting [7]) is 16%; in experiment [3] (setting [8]), 63%; in experiment [3] (at 50.0 µM) it was 99% (active); in experiment [4] (setting [7]), 1%; in experiment [4] (setting [8]), 50%; in experiment [4] (at 50.0 µM), 99% (active). In addition, the growth inhibition in experiment [5] (setting [7]) is 4%; in experiment [5] (setting [8]) it was 49%; in experiment [5] (at 50.0 µM) it was 98.8% (active); in experiment [6] (setting [7]), 14%; in experiment [6] (setting [8]) it was 84% (active); in experiment [6] (at 50.0 µM), 99.1% (active).

With `CCCCCCCOc1ccc(C=O)cc1OC`, the growth inhibition in experiment [1] (setting [7]) is 0%; in experiment [1] (setting [8]), 41%; in experiment [1] (at 50.0 µM) it was 7.3%; in experiment [2] (setting [7]), -1%; in experiment [2] (setting [8]), 35%; in experiment [2] (at 50.0 µM), 44%. Further, the growth inhibition in experiment [3] (setting [7]) is 3%; in experiment [3] (setting [8]), 45%; in experiment [3] (at 50.0 µM), 38.6%; in experiment [4] (setting [7]) it was -2%; in experiment [4] (setting [8]), 26%; in experiment [4] (at 50.0 µM) it was 36.9%. Further, the growth inhibition is -1% in experiment [5] (setting [7]); 38% in experiment [5] (setting [8]); 50% in experiment [5] (at 50.0 µM); 1% in experiment [6] (setting [7]); 46% in experiment [6] (setting [8]); 33.8% in experiment [6] (at 50.0 µM).

For `O=C1Oc2ccccc2C(=O)/C1=C/N1C(=O)/C(=C/c2ccc3c(c2)OCO3)SC1=S`, the growth inhibition in experiment [1] (setting [7]) is 7%; in experiment [1] (setting [8]), 76% (active); in experiment [1] (at 50.0 µM) it was 60.9%; in experiment [2] (setting [7]), -7%; in experiment [2] (setting [8]) it was 78% (active); in experiment [2] (at 50.0 µM), 47.8%. For the same compound, the growth inhibition in experiment [3] (setting [7]) is 4%; in experiment [3] (setting [8]), 66%; in experiment [3] (at 50.0 µM) it was 80.2% (active); in experiment [4] (setting [7]), -13%; in experiment [4] (setting [8]), 82% (active); in experiment [4] (at 50.0 µM), 70.5% (active). In addition, the growth inhibition in experiment [5] (setting [7]) is 31%; in experiment [5] (setting [8]), 30%; in experiment [5] (at 50.0 µM) it was 66.3%; in experiment [6] (setting [7]) it was -4%; in experiment [6] (setting [8]), 77% (active); in experiment [6] (at 50.0 µM) it was 44.3%.

For `COc1cc(NCCCCCCCC2CCCCN2)c2ncccc2c1` (stereo not given), the growth inhibition in experiment [1] (setting [7]) is -1%; in experiment [1] (setting [8]) it was 95% (active); in experiment [1] (at 50.0 µM), 86.2% (active); in experiment [2] (setting [7]) it was 6%; in experiment [2] (setting [8]), 96% (active); in experiment [2] (at 50.0 µM), 79% (active). Moreover, the growth inhibition was 11% in experiment [3] (setting [7]); 98% (active) in experiment [3] (setting [8]); 98.5% (active) in experiment [3] (at 50.0 µM); 0% in experiment [4] (setting [7]); 94% (active) in experiment [4] (setting [8]); 96.5% (active) in experiment [4] (at 50.0 µM). Further, the growth inhibition in experiment [5] (setting [7]) is 0%; in experiment [5] (setting [8]) it was 88% (active); in experiment [5] (at 50.0 µM) it was 98.5% (active); in experiment [6] (setting [7]) it was 32%; in experiment [6] (setting [8]), 96% (active); in experiment [6] (at 50.0 µM), 98.4% (active).

Take `O=c1cc(Cl)c(Cl)nn1-c1ccccc1`: the growth inhibition in experiment [1] (setting [7]) is 9%; in experiment [1] (setting [8]), 80% (active); in experiment [1] (at 50.0 µM), 89.2% (active); in experiment [2] (setting [7]) it was 12%; in experiment [2] (setting [8]), 75% (active); in experiment [2] (at 50.0 µM), 50.5%. The growth inhibition was 7% in experiment [3] (setting [7]); 71% (active) in experiment [3] (setting [8]); 40.3% in experiment [3] (at 50.0 µM); 6% in experiment [4] (setting [7]); 60% in experiment [4] (setting [8]); 71.8% (active) in experiment [4] (at 50.0 µM). Moreover, the growth inhibition in experiment [5] (setting [7]) was 4%; in experiment [5] (setting [8]) it was 84% (active); in experiment [5] (at 50.0 µM), 45.5%; in experiment [6] (setting [7]) it was 2%; in experiment [6] (setting [8]) it was 86% (active); in experiment [6] (at 50.0 µM) it was 41.2%.

In the case of `BrCC(Br)Cc1ccc2c(c1)OCO2` (stereo not given), the growth inhibition was 5% in experiment [1] (setting [7]); 30% in experiment [1] (setting [8]); 20.8% in experiment [1] (at 50.0 µM); 2% in experiment [2] (setting [7]); 25% in experiment [2] (setting [8]); -7.35% in experiment [2] (at 50.0 µM). The growth inhibition is 3% in experiment [3] (setting [7]); 60% in experiment [3] (setting [8]); 49.4% in experiment [3] (at 50.0 µM); 6% in experiment [4] (setting [7]); 21% in experiment [4] (setting [8]); -21.6% in experiment [4] (at 50.0 µM). For the same compound, the growth inhibition in experiment [5] (setting [7]) was 14%; in experiment [5] (setting [8]), 39%; in experiment [5] (at 50.0 µM) it was 4.7%; in experiment [6] (setting [7]) it was -1%; in experiment [6] (setting [8]), 84% (active); in experiment [6] (at 50.0 µM), 56.9%.

Take `OCc1c2c(cc3c1CC1(C3)Cc3cc4c(c(CO)c3C1)CCC4)CCC2`: the growth inhibition in experiment [1] (setting [7]) was 30%; in experiment [1] (setting [8]), 94% (active); in experiment [1] (at 50.0 µM) it was 8.5%; in experiment [2] (setting [7]) it was 19%; in experiment [2] (setting [8]), 97% (active); in experiment [2] (at 50.0 µM) it was 24.3%. The growth inhibition was 22% in experiment [3] (setting [7]); 98% (active) in experiment [3] (setting [8]); 27.1% in experiment [3] (at 50.0 µM); 10% in experiment [4] (setting [7]); 97% (active) in experiment [4] (setting [8]); 46.4% in experiment [4] (at 50.0 µM). For the same compound, the growth inhibition was 18% in experiment [5] (setting [7]); 97% (active) in experiment [5] (setting [8]); 52.8% in experiment [5] (at 50.0 µM); 27% in experiment [6] (setting [7]); 94% (active) in experiment [6] (setting [8]); 27.4% in experiment [6] (at 50.0 µM).

For the compound `Cc1nc2ccc(NCCN(C)C)c3c(=O)c4cc(O)ccc4n1c23`, the growth inhibition in experiment [1] (setting [7]) was 25%; in experiment [1] (setting [8]), 63%; in experiment [1] (at 50.0 µM) it was -20.4%; in experiment [2] (setting [7]) it was -3%; in experiment [2] (setting [8]), 12%; in experiment [2] (at 50.0 µM), 20.4%. In addition, the growth inhibition was -4% in experiment [3] (setting [7]); 16% in experiment [3] (setting [8]); -4.45% in experiment [3] (at 50.0 µM); 3% in experiment [4] (setting [7]); 16% in experiment [4] (setting [8]); 11.2% in experiment [4] (at 50.0 µM). Further, the growth inhibition was 13% in experiment [5] (setting [7]); 13% in experiment [5] (setting [8]); 1.4% in experiment [5] (at 50.0 µM); -3% in experiment [6] (setting [7]); 20% in experiment [6] (setting [8]); 61.4% in experiment [6] (at 50.0 µM).

Turning to `CN(/N=C\c1ccc2ccccc2c1)C1=NCCCN1`, the growth inhibition in experiment [1] (setting [7]) was 97% (active); in experiment [1] (setting [8]) it was 68%; in experiment [1] (at 50.0 µM), 56.8%; in experiment [2] (setting [7]) it was 99% (active); in experiment [2] (setting [8]), 67%; in experiment [2] (at 50.0 µM) it was 33.6%. Moreover, the growth inhibition was 98% (active) in experiment [3] (setting [7]); 56% in experiment [3] (setting [8]); 49.6% in experiment [3] (at 50.0 µM); 97% (active) in experiment [4] (setting [7]); 66% in experiment [4] (setting [8]); 7.7% in experiment [4] (at 50.0 µM). Moreover, the growth inhibition in experiment [5] (setting [7]) is 98% (active); in experiment [5] (setting [8]) it was 96% (active); in experiment [5] (at 50.0 µM), 99.2% (active); in experiment [6] (setting [7]) it was 97% (active); in experiment [6] (setting [8]), 79% (active); in experiment [6] (at 50.0 µM) it was 60.9%.

As for `C/C(=C/CC1CCC2C3=CCC4CC(O)CCC4(C)C3CCC12C)C(C)C(C)C` (stereo not given), the growth inhibition in experiment [1] (setting [7]) is 17%; in experiment [1] (setting [8]) it was 97% (active); in experiment [1] (at 50.0 µM), 98% (active); in experiment [2] (setting [7]) it was -4%; in experiment [2] (setting [8]) it was 86% (active); in experiment [2] (at 50.0 µM) it was 74.3% (active). Moreover, the growth inhibition in experiment [3] (setting [7]) was 2%; in experiment [3] (setting [8]) it was 66%; in experiment [3] (at 50.0 µM), 59.1%; in experiment [4] (setting [7]), 0%; in experiment [4] (setting [8]), 69%; in experiment [4] (at 50.0 µM), 81.5% (active). Also, the growth inhibition in experiment [5] (setting [7]) is -2%; in experiment [5] (setting [8]) it was 97% (active); in experiment [5] (at 50.0 µM), 64.8%; in experiment [6] (setting [7]), 13%; in experiment [6] (setting [8]), 89% (active); in experiment [6] (at 50.0 µM) it was 97.3% (active).

(Values after PubChem BioAssay (NCI).)
